Reference: publication PMC5540273 (PLoS ONE, 2017)

What was measured:
Conditions in all cases: concentration: 1 μM, replicates: in singlicate; n = 1
AMPK-alpha2 = system: T1, AMPK-alpha2
T1 construct: gene PRKAA2

ANKK1 = system: ANKK1
ARK5 = system: T2, ARK5
T2 construct: gene NUAK1

ASK1 = system: T3, ASK1
T3 construct: gene MAP3K5

ASK2 = system: T4, ASK2
T4 construct: gene MAP3K6

AURKA = system: AURKA
AURKB = system: AURKB
AURKC = system: AURKC
AXL = system: AXL
BIKE = system: T5, BIKE
T5 construct: gene BMP2K

BLK = system: BLK
BMPR1A = system: BMPR1A
BMPR1B = system: BMPR1B
BMPR2 = system: BMPR2
BMX = system: BMX
BRAF = system: BRAF
BRK = system: T6, BRK
T6 construct: gene PTK6

BRSK1 = system: BRSK1
BRSK2 = system: BRSK2
BTK = system: BTK
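Also: KINOMEscan kinase panel screen.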

Row | SMILES | %Inh (AMPK-alpha2) [%] | %Inh (ANKK1) [%] | %Inh (ARK5) [%] | %Inh (ASK1) [%] | %Inh (ASK2) [%] | %Inh (AURKA) [%] | %Inh (AURKB) [%] | %Inh (AURKC) [%] | %Inh (AXL) [%] | %Inh (BIKE) [%] | %Inh (BLK) [%] | %Inh (BMPR1A) [%] | %Inh (BMPR1B) [%] | %Inh (BMPR2) [%] | %Inh (BMX) [%] | %Inh (BRAF) [%] | %Inh (BRK) [%] | %Inh (BRSK1) [%] | %Inh (BRSK2) [%] | %Inh (BTK) [%]
1 | c1ccc(-c2n[nH]cc2-c2ccnc3ccccc23)nc1 [GW271431] | 11 | 22 | 5 | 0 | 0 | 12 | 20 | 10 | 11 | 24 | 49 | 0 | 13 | 0 | 22 | 0 | 22 | 0 | 0 | 0
2 | COc1ccc(Nc2nccc(N3CCC(NC(=O)Nc4cc(C)ccc4C)C3)n2)cc1 (stereo not drawn) [GSK1379741] | 0 | 0 | 11 | 12 | 0 | 15 | 37 | 46 | 0 | 0 | 0 | 0 | 0 | 0 | 0 | 0 | 5 | 0 | 0 | 0
3 | COc1cc2c(cc1OC[C@@H](O)CO)ncc1c3ccc(C#N)cc3[nH]c21 | 0 | 73 | 0 | 0 | 0 | 6 | 52 | 0 | 17 | 96.2 | 24 | 5 | 0 | 0 | 0 | 0 | 0 | 0 | 0 | 0
4 | Fc1ccc(-c2nn3c(OCC(F)(F)F)cccc3c2-c2ccncc2)cc1 [GW514784] | 0 | 25 | 0 | 0 | 0 | 0 | 0 | 0 | 0 | 11 | 43 | 0 | 0 | 1 | 2 | 44 | 1 | 0 | 0 | 31
5 | Fc1ccc(-c2ncn(CCCN3CCOCC3)c2-c2cccnc2)cc1 [SB-211743] | 12 | 0 | 12 | 0 | 0 | 15 | 31 | 5 | 0 | 0 | 16 | 0 | 0 | 16 | 0 | 2 | 0 | 0 | 4 | 0
6 | O=C1Cc2cc(Nc3nc(NCc4cccc(S(=O)(=O)C(F)(F)F)c4)ncc3C(F)(F)F)ccc2N1 | 0 | 0 | 22 | 11 | 0 | 1 | 13 | 0 | 2 | 0 | 1 | 0 | 18 | 19 | 0 | 1 | 0 | 3 | 0 | 0
7 | Cc1cccc(-c2nc(-c3ccc(S(C)(=O)=O)cc3)sc2-c2ccncc2)c1 | 7 | 0 | 13 | 0 | 15 | 24 | 23 | 0 | 12 | 0 | 0 | 0 | 0 | 0 | 0 | 15 | 0 | 40 | 27 | 0
8 | Cc1cccc(Cn2ccn3c(=O)cc(N4CCOCC4)nc23)c1 [GSK2297542] | 12 | 19 | 12 | 0 | 6 | 15 | 0 | 18 | 5 | 15 | 57 | 0 | 0 | 0 | 27 | 4 | 22 | 0 | 6 | 0
9 | [2H]C([2H])(c1cccc(C(F)(F)F)c1C)n1ccn2c(=O)nc(N3CCOCC3)cc12 [GSK2336394] | 15 | 0 | 0 | 1 | 0 | 0 | 11 | 13 | 8 | 23 | 25 | 1 | 0 | 0 | 9 | 44 | 18 | 7 | 0 | 0
10 | NS(=O)(=O)CCc1cccc(Nc2nccc(-c3c(-c4cccc(NC(=O)c5c(F)cccc5F)c4)nn4ccccc34)n2)c1 [GSK336735] | 33 | 83 | 84 | 2 | 0 | 93.5 | 81 | 72 | 90.5 | 27 | 99.7 | 0 | 0 | 0 | 94.6 | 89 | 96 | 8 | 20 | 94.6
11 | Cl.Nc1ncnc2occ(-c3ccc(NC(=O)Nc4cc(C(F)(F)F)ccc4F)cc3)c12 [SB-707548] | 22 | 77 | 21 | 32 | 0 | 53 | 96.7 | 53 | 97.7 | 10 | 44 | 0 | 0 | 1 | 82 | 71 | 3 | 20 | 0 | 21
12 | COCCNC(=O)c1ccc(-c2cc(C(=O)NC3CC3)cc(F)c2C)cc1 [GW868318] | 0 | 11 | 0 | 5 | 26 | 27 | 33 | 0 | 0 | 7 | 0 | 19 | 19 | 46 | 7 | 10 | 0 | 0 | 18 | 0
13 | NS(=O)(=O)c1cccc(-c2ccc3ncc(N4CCOCC4)nc3c2)c1 [GSK1535721] | 12 | 15 | 0 | 0 | 0 | 19 | 0 | 0 | 2 | 0 | 0 | 0 | 7 | 2 | 30 | 0 | 13 | 0 | 0 | 1
14 | CC(C)Oc1ccc2c(-c3ccnc(Nc4ccc(N5CCN(C)CC5)cc4)n3)cnn2n1 [GW696155] | 52 | 20 | 95.5 | 0 | 0 | 98.6 | 70 | 75 | 74 | 99.8 | 23 | 0 | 90.5 | 19 | 4 | 43 | 6 | 0 | 0 | 20
15 | CCc1nc(-c2cccc(C)c2)c(-c2ccnc(NCc3ccccc3)c2)s1 | 5 | 0 | 15 | 0 | 0 | 0 | 14 | 0 | 0 | 0 | 0 | 0 | 0 | 9 | 0 | 38 | 0 | 2 | 0 | 0
